According to PubChem BioAssay (EPA / NIEHS):
Calls of active or inactive are those of the source. How the source made its calls: active means hit-call score of the fitted dose curve at least 0.9, where 1 is the maximum; inactive means score below 0.9.

Read-out: MicroRNA 122 (MIR122), gene 406906
Assay: LTEA_HepaRG_MIR122: Life Technologies and Expression Analysis (LTEA) Assay for MicroRNA 122 (MIR122) using HepaRG (AID 2283516)
Settings: mRNA level, 48 h; actives raise or lower the signal
Protocol: LTEA_HepaRG is a cell based, multiplexed-readout assay that uses HepaRG, a human liver cell line, with measurements taken at 48 hours after chemical dosing on a 96-well plate.LTEA_HepaRG_MIR122 is one of 102 assay component(s) measured in the LTEA HepaRG cell culture assay. It is a marker of MicroRNA.Data from the assay component LTEA_HepaRG_MIR122 was analyzed into 1 endpoint. This assay endpoint, LTEA_HepaRG_MIR122, was analyzed with bidirectional fitting relative to DMSO as the negative control and baseline of activity. Using a type of inducible reporter, measures of mRNA induction for gain or loss-of-signal activity can be used to understand regulation of transcription factor activity. To generalize the intended target to other relatable targets, this assay endpoint is annotated to the microrna intended target family, where the subfamily is post-transcriptional regulation.
A total of 1060 chemcials from the ToxCast library were tested in eight-point concentration-response experiments. Cell culture and cytotoxicity assays were conducted at Thermo Fisher Scientific's Custom Services facility (Madison, WI). A single lot of human HepaRG cells (Thermo Fisher Scientific, Frederick, MD) was used for the cell culture experiments. 96-well format collagen type I coated plates of human HepaRG cells were prepared using established methods. Briefly, cryopreserved HepaRG cells were thawed, plated at a density of approximately 100,000 cells/well in HepaRG Thaw, Plate, and General Purpose media (HPRG770, Thermo Fisher Scientific), and incubated for 48 hours. 0.5% DMSO was selected as vehicle control to balance the requisite need of DMSO in HepaRG cultures to maintain differentiation (for example, baseline metabolism, proportions of hepatocytes vs. cholangiocytes), while enabling further hepatic receptor pathway activation (for example, PXR and CAR) in response to chemical exposure. 48 hours after plating, the culture medium was replaced with HepaRG Serum-Free Incudtion Media. Cells were exposed to each test chemical in duplicate and maintained in CO2 incubators for another 48 hours. Chemical plates were thawed to room temperature and 200x concentrations of treatment groups were prepared. 8-point conentration-reponse curves were made with the highest exposure at 100 uM, followed by half-log dilutions, all in 0.5% DMSO. Each test plate contained variouse controls, induction positive controls (1mM phenobarbital), cytotoxicity positive controls ([…] aflatoxin B1), vehicle controls (0.5% DMSO), and total lysis controls (0.5% DMSO). Cell morphology images were taken using an Essen IncuCyte FLR automated microscope, with six 96-well plates imaged in about 24 minutes. Images were captured and exported and JPEG files. Spent culture media was transfered to black-well plates for the LDH assay, and remaining media was sorted at -80 C for later use. Cells were treated with RLT buffer and frozen until shipped for gene expression analysis. Total RNA was isolated from the cell suspension in 75 uL of Buffer RLT (Qiagen, Germantown, MD 20874) by Quintiles/Expression Analysis (Durham, NC) using a custom isolation procedure. Total RNA from each plate well was transferred to a preamplification plate. Fluidigm's 96.96 Dynamic ArrayTM (Fluidigm, Amsterdam, the Netherlands) technology was used for gene expression analyses by quantitative reverse transcription polymerase chain reaction (qRT-PCR, performed by Quintiles/Expression Analysis, Durham, NC)89. Standard TaqManTM Assays (Applied Biosystems/ThermoFisher Scientific, Foster City, CA) were used to assess the expression of 93 genes selected based on their selectivity and sensitivity to important hepatic receptors known to be modulated by environmental chemicals; importance in human hepatocyte functionality; and hepatotoxicity. […]

SMILES | outcome | AC50
Nc1ccc(Oc2ccc(N)cc2)cc1 | inactive | 
O=Cc1ccco1 | inactive | 
COc1cc(C=O)cc2c1[C@H](COC(N)=O)[C@]1(OC(C)=O)ON2C[C@H]2[C@@H]1N2C(C)=O | inactive | 
Nc1ccc(Cc2ccc(N)cc2)cc1 | inactive | 
C=CCc1ccc2c(c1)OCO2 | inactive | 
CCCCCOC(=O)c1ccccc1C(=O)OCCCCC | inactive | 
CCC12COCN1COC2 | inactive | 
CC(C)(OOC(C)(C)c1ccccc1)c1ccccc1 | inactive | 
Cn1cc(-c2ccccc2)c(=O)c(-c2cccc(C(F)(F)F)c2)c1 | inactive | 
CC(C)(C)OOC(C)(C)CCC(C)(C)OOC(C)(C)C | inactive | 
Clc1ccc(C(c2ccc(Cl)cc2)C(Cl)Cl)cc1 | inactive | 
[As]#[In] | inactive | 
Clc1ccc(Cl)c(Cl)c1 | inactive | 
COP(=S)(OC)SCN1C(=O)c2ccccc2C1=O | inactive | 
Nc1cc(Cl)cc(C(=O)O)c1Cl | inactive | 
Cc1ccc(N=C=O)cc1N=C=O |  | 50 µM (active)
CCCCCCCCCCCCCN1CC(C)OC(C)C1 (stereo not given) | inactive | 
COC(=O)Nc1nc2ccccc2[nH]1 | inactive | 
CCOc1cccc(C2(N3CCN(c4ccccc4)CC3)CCC(C)CC2)c1 (stereo not given) | inactive | 
CCCSC(=O)N(CCC)CCC | inactive | 

SMILES | outcome | AC50
Cc1ccc([N+](=O)[O-])cc1 | inactive | 
c1ccc(NNc2ccccc2)cc1 | inactive | 
CCCCCCCCn1sccc1=O |  | 82.3 µM (active)
O=[N+]([O-])c1ccc(Oc2ccc(Cl)cc2Cl)cc1 | inactive | 
O=[N+]([O-])C(Br)(CO)CO | inactive | 
OCCOCCO | inactive | 
CCN(CC)CCO | inactive | 
Cc1cc(N=Nc2ccccc2C)ccc1N |  | 3.67 µM (active)
Clc1ccc(C(c2ccc(Cl)cc2)C(Cl)(Cl)Cl)cc1 | inactive | 
CCNS(=O)(=O)C(F)(F)C(F)(F)C(F)(F)C(F)(F)C(F)(F)C(F)(F)C(F)(F)C(F)(F)F |  | 48.2 µM (active)
Nc1ccc(N=Nc2ccccc2)cc1 |  | 18.1 µM (active)
Cc1ccc(N)cc1 | inactive | 
CC(C)COC(=O)c1ccccc1C(=O)OCC(C)C | inactive | 
CC(O)CCO (stereo not given) | inactive | 
O=C1CCCO1 | inactive | 
CCCCOC(=O)c1ccccc1C(=O)OCc1ccccc1 | inactive | 
CN(C)[C@@H]1C(=O)C(C(N)=O)=C(O)[C@@]2(O)C(=O)C3=C(O)c4c(O)cccc4[C@@](C)(O)[C@H]3C[C@@H]12 | inactive | 
C[C@]12C=CC3=C4CCC(=O)C=C4CC[C@H]3[C@@H]1CC[C@@H]2O |  | 69.6 µM (active)
c1ccc2c(c1)oc1ccccc12 | inactive | 
O=C(Oc1ccc(Br)cc1)N1CCN2CCC1CC2 | inactive | 
